This is an account of results in PubChem BioAssay (NCI).

The panel holds about 83,000 compounds, 20% with a hit somewhere; the sample as a whole holds those more often.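 Assay: single dose, 48 h. Readout: percent growth (0 = no net growth; negative = cell death). Active: <10.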 A number with no mark means an inactive call. The source made the active and inactive calls.

The experiment deals with MCF7 breast. The experiment in a line: NCI-60 one-dose screen, 48 h (100 = growth as untreated, 0 = no growth, -100 = all killed). The following applies: 10 µM. Here is the method: Growth inhibition of the MCF7 human tumor cell line is measured as a screen for anti-cancer activity. Cells are grown in 96 well plates and exposed to the test compound for 48 hours. Compounds are tested at a single concentration, which is 10^-5 M for most compounds. The reported endpoint is percent growth (GI% or GIPRCNT), where numbers from 0 - 100% represent growth inhibition, and numbers from -100% - 0 represent cell death. For example, a value of 40 represents 60% growth inhibition. A value of 0 means no net growth occurred over the course of the experiment. A value of -40 indicates 40% of cells at the beginning of the experiment died by the end of the experiment. A value of -100 means all cells are dead at the end of the experiment.
NCI-60 Human Tumor Cell Lines Screen was performed using the standard one-dose NCI protocol, which is described in more detail at https://dtp.cancer.gov/discovery_development/nci-60/default.htm.
Compounds with GIPRCNT values below 10 were considered active. Activity score was based on GIPRCNT using the following formula: […]
Score is 0 for GIPRCNT values of 100 or above, 50 for GIPRCNT values of 0, and 100 for GIPRCNT values of -100.
For `COC(=O)/C(CCC=C(C)C)=C1\[C@@H](OC(C)=O)C[C@@]2(C)[C@H]1C[C@@H](O)[C@H]1[C@@]3(C)CC[C@H](NCc4ccccc4)[C@@H](C)[C@@H]3CC[C@@]12C`, the growth is 49.5%.
As to `O=C(Nc1ccc(Cl)cc1)c1cc2ccccc2cc1OP(=O)(O)O`, the growth was 54%.
For the compound `Cc1nc(Nc2ccccn2)sc1C(=O)/C=C/c1ccc(Cl)cc1`, the growth is 17.6%.
`Nc1ccccc1-c1ccc(-c2ccc(Cl)cc2)c2c1[nH]c1ccccc12`: the growth is 68.7%.
The result for `CCC1=C[C@@H]2CN(C1)Cc1c([nH]c3ccccc13)[C@@](C(=O)OC)(c1cc3c(cc1OC)N(C)[C@H]1[C@@](O)(C(=O)OC)[C@H](OC(C)=O)[C@]4(CC)[C@@H]5C[C@@H]5CN5CC[C@]31[C@@H]54)C2` reads 3.46% (active); that for `COc1cc(C(C)n2cc(-c3ccccc3)nn2)ccc1OC1CCCC1` (stereo not given), 48.1%.
The result for `CC(=O)c1ccc(Nc2nc(NCCO)nc(Nc3ccc(Cl)cc3)n2)cc1` reads 69.1%; that for `COc1c2ccoc2c(/C=C/C=O)c2oc(-c3ccccc3)cc(=O)c12`, 31.5%.
Consider `NCCOc1ncccc1/C=C1\c2ccccc2-c2ccc([N+](=O)[O-])cc21`, for which the growth is -42% (active).
As to `CCOC(=O)c1cc2c(n1Cc1cccc(OC)c1)-c1oncc1CCC2`, the growth was 14.1%.
Regarding `Cn1c(/C=C(\C#N)c2cccc(C(F)(F)F)c2)nc2c(N3CCOCC3)nc(Cl)nc21`, the growth was -54.1% (active).
On to `CN(CCc1ccccc1)C(=S)N(C(=O)c1ccc([N+](=O)[O-])cc1)c1ccc(Cl)cc1`, for which the growth was 33%.
For the compound `O=c1oc2ccc(-c3ccc(F)cc3F)cc2c(=O)n1-c1ccc(Cl)c(C(F)(F)F)c1`, the growth was 7.27% (active).
With `CCOC(=O)c1sc(-c2ccc(OS(=O)(=O)c3ccccc3[N+](=O)[O-])c(C=O)c2)nc1C` the figure was 20.8%; with `NC(=O)CSc1nc(-c2ccc(F)cc2)cc(-c2ccco2)n1`, 83.2%.
For `Nc1nc(N)c2c(n1)NC1(C=C(O)c3ccccc31)C1=C(N2)c2ccccc2C1=O` (stereo not given), the growth is 97.1%.
Consider `O=C(Nc1ncc(Cc2cccc(C(F)(F)F)c2)s1)C1COc2ccccc2O1` (stereo not given), for which the growth is 81.8%.
Take `COc1cc2nc(-c3cnc(N(C)C)nc3)nc(NC3CCN(Cc4ccccc4)CC3)c2cc1OC`: the growth is -65.5% (active).
With `NC(CCc1nc2ccccc2c(=O)[nH]1)C(=O)O` (stereo not given), the growth is 105%.
For the compound `CC(=O)c1ccc2oc(=O)n(Cc3ccc(C#N)cc3)c(=O)c2c1`, the growth was 98.9%.
Turning to `CCn1c(SCC(=O)Nc2cc(C(F)(F)F)ccc2Cl)nc2ccccc2c1=O`, the growth is 28.9%.
The result for `CN1C(=O)N(C)C2C1NN=c1s/c(=C\c3c[nH]c4ccccc34)c(=O)n12` (stereo not given) reads 16%; that for `S=C1CCCC(=S)N1`, 105%.
Turning to `CCN1C(=O)N(c2ccccc2)C2Nn3c(s/c(=C4\C(=O)N(C(C)C)c5ccccc54)c3=O)=NC21` (stereo not given), the growth was 98.8%.
As to `COC(=O)c1c2c(c(C)[n+]([O-])c1C)C(=O)C(NCc1ccc(Br)cc1)=CC2=O`, the growth is -20.1% (active).
For `NCCOc1ncccc1/C=C1\c2ccccc2-c2ccc(F)cc21`, the growth is 14.9%.
With `O=C(/C=C/c1ccc(Cl)cc1)c1ccc(Nc2nc(NCCO)nc(Nc3ccc(Cl)cc3)n2)cc1`, the growth was -31.3% (active).
The result for `Cc1nc(Nc2cn[nH]c2C(=O)Nc2ccc(CN3CCN(C)CC3)cc2)c2ccsc2n1` reads 59.9%; that for `CS(=O)(=O)Nc1ccc(C(=O)NC(C(=O)NO)c2ccc(-c3cccc(F)c3)cc2)cc1` (stereo not given), 66.7%.
In the case of `COc1cc(/C=C/C(=O)c2ccc(Nc3nc(NCCO)nc(N4CCOCC4)n3)cc2)cc(OC)c1OC`, the growth was 3.22% (active).
With `COC(=O)c1c2c(c(C)[n+]([O-])c1C)C(=O)C(NCc1ccc(F)c(F)c1)=CC2=O`, the growth is -43.3% (active).
`CCCCCCCCCCOC(=O)c1ccccc1C(=O)OCCCC`: the growth is 102%.
With `COC(=O)C1=C(C)NC(C)=C(C(=O)OC)C(N2C(=O)CCC2=O)C1` (stereo not given) the figure was 69.6%; with `CC/C(=C(\CC)c1ccc(OCC[N+](C)(C)C)cc1)c1ccc(OC)cc1`, 89%.
With `O=C(/C=C/c1ccccc1)c1ccc(Nc2nc(NCCO)nc(Nc3ccc(Cl)cc3)n2)cc1` the figure was 9.88% (active); with `O=c1oc2ccc(F)cc2c(=O)n1-c1ccc(I)cc1F`, 1.73% (active); with `O=c1oc2ccc(I)cc2c(=O)n1-c1ccc(F)cc1F`, 5.86% (active).
`FC(F)(F)c1cccc(CNC2CCN(CCc3ccccc3)CC2)c1`: the growth was 74.9%.
For `Clc1ccc(Nc2nnc(-c3ccc4c(c3)OCO4)o2)cc1`, the growth was 93.4%.
For the compound `CCN1CCN(C(=S)SCC(=O)Nc2nc3ccc(C)cc3s2)CC1`, the growth was 105%.
